In PubChem BioAssay AID493231 (Broad Institute, 2011) one finds outcome data, which are given here for 38 molecules.

In this test the target is Acyl-homoserine lactone acylase PvdQ (Pseudomonas aeruginosa (strain ATCC 15692 / DSM 22644 / CIP 104116 / JCM 14847 / LMG 12228 / 1C / PRS 101 / PAO1)) (UniProt Q9I194). Kind of test: P. aeruginosa PvdQ acylase inhibitors, dose response, biochemical, fluorescence, plate reader and imaging, cherry-picks (AID 493231).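 Note: more negative values mean stronger inhibition of the acylase.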
Sequence of Acyl-homoserine lactone acylase PvdQ (Pseudomonas aeruginosa (strain ATCC 15692 / DSM 22644 / CIP 104116 / JCM 14847 / LMG 12228 / 1C / PRS 101 / PAO1)) (Q9I194 whole entry, looked up): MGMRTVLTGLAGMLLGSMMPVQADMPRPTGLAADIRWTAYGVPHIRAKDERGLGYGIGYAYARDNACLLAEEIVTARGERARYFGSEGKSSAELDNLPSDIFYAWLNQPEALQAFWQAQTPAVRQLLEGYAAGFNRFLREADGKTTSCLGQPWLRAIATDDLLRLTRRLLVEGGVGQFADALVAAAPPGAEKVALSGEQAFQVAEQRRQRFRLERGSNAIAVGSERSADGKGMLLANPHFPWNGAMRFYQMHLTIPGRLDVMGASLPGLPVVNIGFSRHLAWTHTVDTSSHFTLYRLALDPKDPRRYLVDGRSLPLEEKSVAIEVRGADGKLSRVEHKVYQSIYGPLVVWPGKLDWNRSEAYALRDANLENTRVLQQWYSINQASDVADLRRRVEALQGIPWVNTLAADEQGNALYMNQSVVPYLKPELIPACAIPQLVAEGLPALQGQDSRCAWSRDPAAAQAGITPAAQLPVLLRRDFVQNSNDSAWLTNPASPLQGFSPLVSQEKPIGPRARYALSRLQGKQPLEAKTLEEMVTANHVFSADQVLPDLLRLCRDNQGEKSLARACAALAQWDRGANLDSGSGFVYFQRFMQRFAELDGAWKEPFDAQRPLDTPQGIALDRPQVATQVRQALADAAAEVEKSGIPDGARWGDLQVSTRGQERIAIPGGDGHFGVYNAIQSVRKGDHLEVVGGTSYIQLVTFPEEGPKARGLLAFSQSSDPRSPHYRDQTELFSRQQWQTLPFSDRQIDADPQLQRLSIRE

Results with a measured potency or affinity are listed apart. The source made the active and inactive calls. The rule behind the calls is not given here.

Take `CC(=O)c1c(C)[nH]c(C(=O)COC(=O)c2cccs2)c1C`: the result was inactive.
To `COC(=O)CNC(c1ccccc1)c1cc(C)ccc1NS(=O)(=O)c1ccc(C)cc1` (stereo not drawn) belongs “inactive”.
To `CC(C)Cn1nc(C(=O)Nc2nnc(C3CC3)s2)c2ccccc2c1=O` belongs “inactive”; to `NC(=O)c1cc(Sc2ccccc2)nc2ccccc12`, “inactive”; to `NC(=O)c1ccc(NC(=O)COC(=O)c2n[nH]c3ccccc23)cc1`, “inactive”.
In the case of `Cn1c(=O)c2[nH]c(-c3ccccc3)c(O)c2n(C)c1=O` it was “inactive”.
Regarding `CCOc1ccccc1NC(=S)N1CCC(NC(=O)NC23CC4CC(CC(C4)C2)C3)CC1`, the molecule was called inactive.
For `CN(c1ccc(C(=O)Nc2ccc3c(c2)OCCO3)cc1)S(C)(=O)=O`, the outcome was inactive.
In the case of `Cc1nn(S(=O)(=O)c2ccccc2)c(C)c1S(=O)(=O)N1CCOCC1` it was “inactive”; in that of `O=C(NCC1CCCCC1)c1cc(Br)ccc1Cl`, “inactive”.
In the case of `Cc1cc(C)n2c(SCC(=O)Nc3ccc(F)cc3)nnc2n1` it was “inactive”.
In the case of `CCCCNc1c(C(=O)OCC)c(=O)[nH]c2ccccc12` it was “inactive”; in that of `Cc1ccc2[nH]c(=O)c3cc(C(=O)NC(C)C)sc3c2c1`, “inactive”.
For the molecule `O=C1C=C(c2ccccc2)OC(c2ccccc2)O1` (stereo not drawn), the result was inactive.
In the case of `C=CCNC(=S)NNC(=O)C(CC(C)C)CC(C)O` (stereo not drawn) it was “inactive”.
Turning to `CC(=O)N/C(=N/c1nc(C)cc(C)n1)Nc1ccc(C)cc1C`, the molecule was classed as inactive.
In the case of `CCOC(=O)Nc1ccc2nc(N3CCCCCC3)sc2c1` it was “inactive”; in that of `CCOC(=S)SCC(=O)Nc1nccs1`, “inactive”; in that of `Cc1[nH]nc2c1C(c1ccco1)C(C#N)=C(N)O2` (stereo not drawn), “inactive”.
`CCOc1ccccc1-c1cc(-c2n[nH]c(=S)n2CC)c2ccccc2n1`: the result was inactive.
Consider `COC(=O)c1cc(S(=O)(=O)Nc2cccc(S(N)(=O)=O)c2)oc1C`, for which the call was inactive.
To `O=C1OC(Nc2ccc3c(c2)OCO3)c2ccccc21` (stereo not drawn) belongs “inactive”; to `O=C(/C=C/c1ccc(Br)cc1)c1ccco1`, “inactive”.
Regarding `CC(C)[N+]1=C2C=CC=CC=C2SC12C([N+](=O)[O-])=CC(=[N+]([O-])[O-])C=C2[N+](=O)[O-]` (stereo not drawn), the result was inactive.
For the molecule `Cc1cc(NC(=O)c2ccc(Br)c([N+](=O)[O-])c2)no1`, the call was inactive.
To `Cc1cc(=O)[nH]c(SCC(=O)Nc2ccc(Br)cn2)n1` belongs “inactive”; to `O=C(NCCc1ccc2c(c1)OCCO2)c1ccccc1F`, “inactive”; to `COc1ccccc1C1CCN(C(=O)C2CCCCC2)CC1`, “inactive”.
In the case of `CC1CCCCC1NS(=O)(=O)c1ccc(S(=O)(=O)N2CCCC2)cc1` (stereo not drawn) it was “inactive”; in that of `O=C1/C(=C/c2cccc([N+](=O)[O-])c2)Oc2cc(O)ccc21`, “inactive”.
With `CN(C)CCCN(Cc1cc2cc3c(cc2[nH]c1=O)OCO3)C(=S)Nc1cccc(Cl)c1`, the call was inactive.
`O=[N+]([O-])c1nn(-c2ccc(Cl)cc2)n(O)c1=NCc1ccccc1`: the molecule was called inactive.
In the case of `Cc1cc(C(=O)OCC(=O)Nc2cc(C)on2)c2ccccc2n1` it was “inactive”; in that of `CCCSC1=C(C#N)C(c2ccc(OC)cc2)C2=C(CC(C)(C)CC2=O)N1` (stereo not drawn), “inactive”.
As for `CCOC(=O)c1ccc(Nc2ncccc2[N+](=O)[O-])cc1`, the call was inactive.
Consider `CCCc1nnc(NC(=O)Cn2cnc3ccccc3c2=O)s1`, for which the call was inactive.
To `O=c1[nH]c(C2CCN(S(=O)(=O)c3ccc(C(F)(F)F)cc3)CC2)nc2c1nnn2Cc1ccc(F)cc1` belongs “inactive”.
To `Cc1nc2ccc(S(=O)(=O)Nc3ccc(-c4nc5cccnc5s4)cc3)cc2s1` belongs “inactive”.
